The whole screen tested about 2,200 compounds, of which about 530 (24%) were called active.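 Rule for the calls: active = inhibition above a set limit at one or more concentrations of the dose series; inactive = inhibition under that limit at every dose.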 The list is a sample of the results. Entries with a potency or affinity are not part of this list.

The experiment is described as follows: nmpC-GFP reporter counter-screen in S. Typhimurium, dose response, counter-screen for PhoP regulon inhibitor project, Salmonella Typhimurium, GFP fluorescence (AID 2401).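 Note: S. typhimurium with Mg-insensitive nmpC-GFP reporter grown at 10 µM Mg2+; drop in reporter fluorescence reflects general culture growth inhibition.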 To be noted: 4 h; series mostly up to 150 µM.
Consider `COc1cccc(NC(=O)CNC(=O)c2cccs2)c1`, for which the outcome was inactive.

As to `COCC(=O)N(Cc1ccco1)c1nnc(C2CCOC2)s1` (stereo unspecified), the compound was called inactive.

On to `Cc1ccc(C(C)C)cc1C(=O)CC1(O)C(=O)N(C)c2ccccc21` (stereo unspecified), for which the outcome was inactive.

Regarding `COC(=O)CSc1nc(SCc2ccccc2Cl)nc2c1CCCC2`, the compound was classed as inactive.

On to `CCOC(=O)c1[nH]c2ccccc2c1NC(=O)C(C)(C)C`, for which the result was inactive.

Consider `COc1ccc2nc(Nc3nc4cc5c(cc4s3)OCCO5)sc2c1`, for which the outcome was inactive.

As for `NNc1nc2c(-c3cccc(C(F)(F)F)c3)nnn2c2ccccc12`, the outcome was inactive.

With `COc1ccc2oc(=O)cc(C)c2c1`, the call was inactive.

On to `COc1cccc(C(=O)Oc2c(CN3CCOCC3)cc(Cl)c3cccnc23)c1`, for which the call was inactive.

As to `COc1ccccc1N1CCN(C(CNS(=O)(=O)c2ccccc2)c2cccnc2)CC1` (stereo unspecified), the compound was called inactive.

Turning to `c1coc(CNc2c3c(nc4ncnn24)CCCC3)c1`, the outcome was inactive.

Regarding `O=C(NNc1nc(-c2ccccc2)cs1)c1ccco1`, the result was inactive.

Turning to `COCCNS(=O)(=O)c1cccn1-c1ncc(C(F)(F)F)cc1Cl`, the compound was classed as inactive.

For the compound `CC(=O)c1c(C)n([O-])c2cc(F)c(F)cc2[n+]1=O`, the compound was classed as inactive.

`CCOC(=O)CN(C)Cc1c[nH]c2ccccc12`: the compound was classed as inactive.

With `O=c1c2cc(Br)ccc2nc(-c2ccccc2)n1O`, the outcome was inactive.

As for `N#Cc1c(-c2ccco2)cc(-c2ccc(F)cc2)nc1N`, the outcome was inactive.

Take `O=C1N2CCCc3cccc(c32)C12Nc1ccccc1S2` (stereo unspecified): the result was inactive.

For `CN1CCN(C(c2cccc(C(F)(F)F)c2)c2nnnn2C(C)(C)C)CC1` (stereo unspecified), the compound was called inactive.

`C#CCN1C(=O)C(O)(CC(=O)c2ccc(OC)c(OC)c2)c2ccccc21` (stereo unspecified): the outcome was inactive.

With `CCCCn1cnc2sc(-c3ccccc3)cc2c1=O`, the outcome was inactive.

As for `O=C(Nc1ccc2c(c1)OCO2)c1cnn2cccnc12`, the compound was classed as inactive.

As for `CN(C)S(=O)(=O)Oc1ccsc1C(=O)Nc1ccccc1Cl`, the outcome was inactive.

In the case of `CCSc1cc(N2CCCC2)nc(-c2cccc(C)c2)n1`, the compound was classed as inactive.

Consider `CC(C)c1ccc(C2C3CSCC=C3C(C#N)=C(N)C2(C#N)C#N)cc1` (stereo unspecified), for which the result was inactive.

As to `Cn1c(CN2CCCCC2)nc2cc(NS(=O)(=O)c3ccc(Cl)cc3)ccc21`, the outcome was inactive.

With `COc1ccc(S(=O)(=O)N2Cc3ccccc3CC2C(=O)N2CCOCC2)cc1OC` (stereo unspecified), the compound was classed as inactive.

Regarding `Clc1ccc(SCCCCn2ccnc2)cc1`, the result was inactive.

In the case of `O=c1[nH]c(NNC(=S)NCc2ccccc2)nc2c1C1(CCCCC1)Cc1ccccc1-2`, the call was inactive.

Take `O=S1(=O)C=CC(Nc2cccc(Cl)c2)C1` (stereo unspecified): the outcome was inactive.

Consider `O=C(CSc1nnc2c(Cl)cc(Cl)cn12)NC1CCS(=O)(=O)C1` (stereo unspecified), for which the compound was classed as inactive.

With `CCc1cccc(NC(=O)Nc2cccs2)c1`, the compound was classed as inactive.

Consider `COc1cccc2c(=O)c3c(cnn3C)n(C)c12`, for which the compound was called inactive.

For `COC(=O)c1cccc(NC(=O)CCCOc2ccccc2)c1`, the compound was classed as inactive.

With `O=C(NCc1cccs1)c1cccc(Nc2nc3ccc(Br)cc3[nH]2)c1`, the call was inactive.

For the compound `Cn1c(=O)n(CC(=O)Nc2ccccc2)c2ccccc21`, the call was inactive.

Regarding `O=C(O)C1CC=CCC1C(=O)NC12CC3CC(CC(C3)C1)C2` (stereo unspecified), the compound was classed as inactive.

On to `O=C(OCc1nnc(-c2ccccc2)o1)c1ccc(S(=O)(=O)NCc2ccco2)cc1`, for which the compound was called inactive.

As for `Cc1ccc(C[n+]2cc(-c3ccc(Cl)cc3)n3c2CCC3)cc1`, the outcome was inactive.

Take `Cc1ccc(NC(=O)CCN2CCc3ccccc3C2)cc1`: the result was inactive.

With `COc1ccc(-c2csc(NC(=O)C3CCCO3)n2)cc1` (stereo unspecified), the outcome was inactive.

For the compound `Cc1nc(NC(=O)c2ccccc2)sc1-c1csc(Nc2ccc(F)cc2)n1`, the result was inactive.

Take `CCOC(=S)SCC(=O)Nc1nc(-c2ccccc2)cs1`: the call was inactive.

Take `CN(C)CC(=O)Nc1nc(-c2ccccc2)cs1`: the compound was classed as inactive.

As to `CCOC(=O)C1=C(C)N(CCO)C(=O)NC1c1cccc(O)c1` (stereo unspecified), the outcome was inactive.

For `CCCNC(=O)CSc1nnc(C)s1`, the call was inactive.

As for `Cc1nc2c(Cl)cccc2c2c1CC(CBr)O2` (stereo unspecified), the result was inactive.

Turning to `CCC1=NNc2cccc3c(OC)ccc1c23`, the result was inactive.

As for `COc1ccc(-c2c/c(=N\c3nc(-c4ccccc4)c(C)s3)c3ccccc3o2)cc1O`, the outcome was inactive.

For `COC(=O)c1c(C)oc2ccc(NS(=O)(=O)c3cccs3)cc12`, the compound was classed as inactive.

As for `O=C(CCNS(=O)(=O)c1cccc2nsnc12)NCc1cccs1`, the outcome was inactive.

Take `O=C(NCc1cccs1)[C@@H]1CSC2c3ccccc3C(=O)N21` (stereo partly specified): the call was inactive.

`Nc1cc(N)nc(SCc2cc(=O)oc3cc4c(cc23)CCC4)n1`: the call was inactive.

Regarding `CCCn1c(SCC(=O)c2c(C)[nH]c(C)c2C(=O)OCC)nc2ccccc21`, the outcome was inactive.

As to `O=C(CCCN1C(=O)CCC1=O)Nc1ccc2c(c1)OCCO2`, the outcome was inactive.

Turning to `CCCCn1nnnc1NCc1cc(OC)c(OC)cc1OC`, the result was inactive.

Take `CCCCCNS(=O)(=O)c1cc(C)ccc1OC`: the compound was called inactive.

As for `Cc1ccc(S(=O)(=O)NCCC(=O)OCn2nnc3ccccc3c2=O)cc1`, the call was inactive.

For the compound `COc1ccc(-c2nnn(CC(=O)N(Cc3ccco3)C(C(=O)NCC3CCCO3)c3ccco3)n2)cc1` (stereo unspecified), the call was inactive.

`COC(=O)c1cc(C#N)c(Oc2ccc(F)cc2)nc1C`: the compound was called inactive.

In the case of `O=C1C(c2ccc(F)cc2)N(Cc2ccc3c(c2)OCO3)C(=O)CN1C1CCCCCC1` (stereo unspecified), the call was inactive.

As to `Cc1ccc(-c2[nH]c(-c3ccc(Cl)cc3)nc2SCC(=O)NCC2CCCO2)cc1` (stereo unspecified), the compound was called inactive.

As for `COc1cc(C(=O)NC(=S)Nc2ccc3oc(=O)ccc3c2)cc(OC)c1OC`, the compound was called inactive.

Turning to `Cc1nc(N2CCN(c3ccccc3)CC2)nc2c1C(=O)CC(C)C2` (stereo unspecified), the result was inactive.

On to `O=C(Nc1ccc2oc(-c3ccc(Cl)c(Cl)c3)nc2c1)c1ncn[nH]1`, for which the compound was called inactive.

For the compound `O=C(COC(=O)c1cn(-c2ccccc2)nc1-c1ccccc1)c1cccc([N+](=O)[O-])c1`, the outcome was inactive.

On to `CCc1ccc(C(c2c(C)nn(-c3ccccc3)c2N)c2c(C)nn(-c3ccccc3)c2N)cc1`, for which the outcome was inactive.

Turning to `O=C(NCc1ccccn1)c1cn(-c2ccccc2)nc1-c1ccc(Cl)cc1`, the compound was classed as inactive.

Consider `O=C(OCc1ccccc1)c1cn(-c2ccccc2)nc1-c1ccncc1`, for which the compound was classed as inactive.

Take `C/C(=N\N=C(/N)SC1CC(=O)N(c2cccc(Cl)c2)C1=O)c1cccs1` (stereo unspecified): the compound was called inactive.

On to `Cc1ccc(-n2ncc3c(N4CCN(c5ccccc5)CC4)ncnc32)c(C)c1`, for which the compound was classed as inactive.

`Cc1ccccc1-n1c(=O)c2ccccc2n2cnnc12`: the result was inactive.

For `CCCn1nnc(NC(=O)c2ccc(Br)o2)n1`, the outcome was inactive.

As to `Cc1ccc(NC(=O)COc2ncnc3c(Cl)cc(Cl)cc23)cc1[N+](=O)[O-]`, the compound was classed as inactive.

For the compound `O=C(NCc1cccnc1)c1ccc(Cl)cc1[N+](=O)[O-]`, the compound was called inactive.

In the case of `Cc1cc([N+](=O)[O-])cc2ncccc12`, the call was inactive.

Take `CC1(C)CC(=O)C2=C(C1)N(c1ccc(F)cc1)C(N)=C(C#N)C2c1cccs1` (stereo unspecified): the compound was called inactive.

On to `CCn1c(=O)c(=O)[nH]c2cc(C(=O)NCC3CCCCC3)ccc21`, for which the result was inactive.

As for `O=c1c2c([nH]c3ccccc13)CCCCC2`, the result was inactive.

For `Cc1cc(NC(=O)c2ccco2)ccc1-n1cnnn1`, the outcome was inactive.

`c1ccc(CSc2nnc(-c3ccncc3)o2)cc1`: the call was inactive.

Turning to `O=C1Nc2ccc(F)cc2C12SCCS2`, the result was inactive.

As for `CC(=S)c1c(C)cc2cc(C)ccn12`, the compound was classed as inactive.

Consider `COc1ccc(N=c2cc(-c3ccc(OC)cc3)oc3ccccc23)cc1`, for which the outcome was inactive.

For `CN1C(=S)N(c2ccccc2)C(=O)/C1=C/c1ccco1`, the compound was classed as inactive.

Regarding `CCn1c(SCc2ccc(F)cc2)nc2ccccc2c1=O`, the outcome was inactive.

Take `COC(=O)c1ccc(CSc2nnnn2-c2ccccc2)o1`: the outcome was inactive.

Regarding `Nc1ccc(Nc2ccccc2)c(Cl)c1`, the result was inactive.

Turning to `CCOC(=O)c1cnc2ccccc2c1Nc1ccc2c(c1)OCCO2`, the compound was called inactive.

Regarding `CCOc1ccc(CNc2ccc(N3CCCC3)cc2)cc1`, the call was inactive.

With `CCOc1ccc(Nc2nc(NCCN3CCOCC3)nc(OC)n2)cc1`, the outcome was inactive.

As to `Cc1cccc(Nc2nc(N)nc(CN3CCN(c4ccccc4)CC3)n2)c1`, the call was inactive.

Regarding `CCc1ccc(Nc2nc(N)nc(CSc3nc4ccccc4s3)n2)cc1`, the outcome was inactive.

Turning to `C=CCN=C(NC#N)SCc1ccccc1Cl`, the result was inactive.

In the case of `Cc1ccc(NC(=O)C2CC(=O)NC(N3CCCCC3)=N2)cc1Cl` (stereo unspecified), the call was inactive.

For `COC(=O)N1CCN(c2ccc(Cl)c(Cl)c2)CC1`, the compound was classed as inactive.

For `O=C(COc1ncnc2sccc12)N1CCN(S(=O)(=O)c2ccc(Cl)cc2)CC1`, the call was inactive.

As to `CC1CCN(C(c2cc3cc4c(cc3[nH]c2=O)OCO4)c2nnnn2CC2CCCO2)CC1` (stereo unspecified), the outcome was inactive.

`CCOC(=O)C[n+]1c(C)sc2ccc(OC)cc21`: the compound was classed as inactive.

Turning to `COc1ccc(C)cc1Nc1nc(-c2c(C)[nH]c3ccccc23)cs1`, the result was inactive.

Turning to `CCOC(=O)c1c(N)ssc1=S`, the outcome was inactive.

Turning to `O=c1[nH]c(NCc2ccco2)nnc1Cc1ccccc1Cl`, the compound was classed as inactive.

For `N/C(=N\OC(=O)c1ccc(F)cc1)c1nonc1N`, the compound was called inactive.

Regarding `O=C(c1ccccc1)N1CCN(c2ccc([N+](=O)[O-])c(NCc3ccco3)c2)CC1`, the result was inactive.

`O=C(NC(=Nc1ccccc1)N1CCOCC1)Nc1ccccc1`: the result was inactive.

Take `COc1ccc(C(=O)On2c(-c3ccc(Br)cc3)nc3ccccc3c2=O)cc1`: the result was inactive.

For `Cc1cc(-c2csc(N)n2)c(C)n1-c1ccccc1`, the result was inactive.

In the case of `N#CC1=C(N)N=C(SCc2cccc3ccccc23)C(C(N)=O)C12CCCCC2` (stereo unspecified), the call was inactive.

As to `CCCCC1CCC(C(=O)Nc2ccccc2)CC1` (stereo unspecified), the compound was called inactive.

Regarding `Cc1ccc(CCNC(=O)C2CCCN(S(=O)(=O)c3c(C)noc3C)C2)cc1` (stereo unspecified), the outcome was inactive.

Take `c1ccc2c(c1)ncn2CCCCOc1ccc2c(c1)CCC2`: the compound was classed as inactive.

As to `O=C(c1ccc(CSc2nc3ccncc3[nH]2)cc1)N1CCN(c2cccc(Cl)c2)CC1`, the result was inactive.

Take `CC(=O)N1N=C(c2ccco2)CC1c1ccc(Br)cc1` (stereo unspecified): the result was inactive.

For the compound `OCCCNc1nc(-c2ccc(Cl)cc2)nnc1-c1ccc(Br)cc1`, the outcome was inactive.

As to `CC(C)[C@@H]1CC[C@@H](C)C[C@H]1OC(=O)C[n+]1cc(-c2ccc(Cl)cc2)n2c1CCCCC2`, the outcome was inactive.

As for `COc1ccc(-n2c(CNc3ccc(C)cc3)nnc2SCc2ccccc2)cc1`, the compound was called inactive.

For the origin of these results see PubChem BioAssay AID2401 (Southern Research Specialized Biocontainment Screening …, 2010).
